Experimental data as given in PubChem BioAssay (NCI).
The panel holds about 83,000 compounds, 20% with a hit somewhere; the sample as a whole holds those more often.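 The test compound was applied at a single concentration to cells in 96-well plates for 48 hours, and percent growth was recorded.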 Active and inactive are the calls of the source. Rule for the calls: active = growth percent below 10; inactive = the rest.

System: SN12C renal
Assay: NCI-60 one-dose screen, 48 h (100 = growth as untreated, 0 = no growth, -100 = all killed)
Settings: 10 µM unless noted

| Structure (SMILES) | growth |
| --- | --- |
| CCCCCSc1ccc2nc(NC(=O)OCC)sc2c1 | 52.5% (inactive) |
| COc1ccc(C2C3(C#N)C(N)=NC(=C(C#N)C#N)C23C#N)cc1OC (stereo unspecified) | 109% (inactive) |
| CCCCCCCCCCCCCCCC[n+]1cccc(C#N)c1 | 96.9% (inactive) |
| CC(C)OC(=O)c1ccc2n1CCCc1cnc(Nc3ccccc3)nc1-2 | 81.7% (inactive) |
| COc1cc(Cn2ccc3c2-c2oncc2CC3)cc(OC)c1 | 38% (inactive) |
| COC(=O)c1ccc(C(=Nc2ccc(N(C)C(=O)CN3CCN(C)CC3)cc2)c2c(O)[nH]c3ccc(C(=O)OC)cc23)cc1 | 17.3% (inactive) |
| COc1cccc2c1nc1cccc(OC)c1[n+]2[O-] | 43.7% (inactive) |
| CC(=O)NNC(=O)c1sc(NC(C)=O)nc1C | 99.4% (inactive) |
| CCOC(=O)NNc1[nH]c(-c2ccc(OC)cc2)cc1C#N | 94.7% (inactive) |
| COc1cc(N)c2nccc(C)c2c1OC | 98.8% (inactive) |
| CCOC(=O)c1c2c(cn1Cc1ccccc1)-c1oncc1CC2 | 76.1% (inactive) |
